Source: PubChem BioAssay
Hits are enriched below; roughly 20% of the tested compounds scored in any of these assays.
Cycloheximide cs = Cycloheximide Counterscreen for Small Molecule Inhibitors of Shiga Toxin | cell reporter, cycloheximide protein synthesis inhibition counterscreen | max response, % | 300,000 tested, 12% active | AID 2314, 2010; in the data active = max response mostly above about 13%, no sharp cut-off; inactive = mostly below about 14%; note: read at 38.3 µM for the half of the compounds with a filed dose; 0% is about no effect
HCMV antiviral = qHTS Assay for inhibitors of the human cytomegalovirus (HCMV). HFF cells, HCMV-luciferase reporter, 72 h; stronger effect = lower value. activity change, negative = inhibition, % at 57.5 µM. 410,000 tested, 4.5% active; in the data active = activity change below about -60%; inconclusive = no clear call, values can overlap the other calls; inactive = above about -39%; note: % is set by controls: 0 for no effect and ±100 for the full control effect
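After 16 h attachment at 37C, HFF cells received test compound and HCMV-luciferase (1 PFU/cell); reporter luminescence read 72 h later, data normalized against buffer-only and known inhibitor Salinomycin.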
Pf growth 48h = Primary qHTS for delayed death inhibitors of the malarial parasite plastid, 48 hour incubation. Potency, µM (top dose mostly 28.7 µM), inactives show at the highest dose activity change, negative = inhibition, most hits filed as inhibitors. 310,000 tested, 5.9% active. P. falciparum luciferase growth in erythrocytes, 48 h; note: potency is the fitted concentration of half-maximal effect; % is set by controls: 0 for no effect and ±100 for the full control effect
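First compound was added to culture medium, then infected red cells at 0.1% parasitemia and 2% hematocrit (final). After incubation at 37 C under 5% CO2, luciferase detection reagent was dispensed and light output recorded.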
Shiga toxin inh = A qHTS for Small Molecule Inhibitors of Shiga Toxin; 290,000 tested, 9.2% active; inhibition, % at 38.7 µM; Vero cells, Shiga toxin protein synthesis inhibition reporter; AID 2315, 2010; in the data active = inhibition mostly above about 28%, no sharp cut-off; inactive = mostly below about 43%; note: 0% is about no effect
Pf growth 96h = Primary qHTS for delayed death inhibitors of the malarial parasite plastid, 96 hour incubation; P. falciparum luciferase reporter growth, 96 h; Potency, µM (titrated, usually from 28.7 µM), inactives show at the highest dose activity change, negative = inhibition, most hits filed as inhibitors; 320,000 tested, 6.9% active; AID 504834, 2011; note: potency is the fitted concentration of half-maximal effect; % is set by controls: 0 for no effect and ±100 for the full control effect
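Two parasite generations (96 h, 37 C, 5% CO2) of compound exposure in infected erythrocytes (0.05% parasitemia, 2% hematocrit). Luciferase-reporter P. falciparum; decreased luminescence indicates inhibited growth, aimed at apicoplast-acting delayed death.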
Starred values were filed as active, the others as inactive; i = inactive; ? = inconclusive; nt = no result shown; [ ] = remark or other dose. Unless noted, calls come from the whole dose curve; as a rule, active = well fitted inhibition curve with a large enough effect; inconclusive = small, poorly fitted or top-dose-only effect, or another doubt; inactive = no such curve, though single readings can be large or run the other way.

SMILES | Cycloheximide cs | HCMV antiviral | Pf growth 48h | Shiga toxin inh | Pf growth 96h
CCOCCCNCc1ccc(OC)cc1 | -2 | 28 | nt | -7 | 16%
O=C(Nc1cccc(C(F)(F)F)c1)c1cc(-c2ccc(Cl)cc2)on1 | nt | -10 | nt | nt | nt
Cc1c(C)n(CCN(C)C)c2ncnc(NCc3ccccc3)c12 | -3 | -20 | -4%[0.00184 µM] | 3 | 4%
CCOc1ccc(NC(=O)c2c(NC(=O)c3ccccc3F)sc3c2CCC3)cc1 | nt | -12 | nt | nt | nt
Cc1ccc(NC(=O)OCCNC(=O)OC(C)C)cc1 | 42* | -2 | 99% | 81* | -30%
COC(=O)Cc1[nH]n(-c2nc3ccccc3s2)c(=O)c1C(C)=O | 17* | -17 | 71% | 33 | nt
O=C(NCc1cccc(C(F)(F)F)c1)N1CCN(S(=O)(=O)c2ccccc2F)CC1 | -3 | 2 | -12% | 2 | -10%
NC(=O)CSc1nnnn1-c1ccccc1Cl | 1 | -4 | -2% | 19 | ?
O=C(NCCCN1CCOCC1)c1ccccc1 | 0 | -17 | 23% | -51 | 37%
CCOC(=O)C1(C)C=C(Nc2ccc(O)cc2)C(=O)N1c1ccc(O)cc1 (stereo not given) | 0 | -70* | 12µM* | 14 | 10µM*
COC(=O)c1cc(NC(=O)CN(c2cccc(OC)c2)S(=O)(=O)c2ccccc2)ccc1Cl | -1 | ? | -18% | 0 | -18%
CC(NC(=O)CN(C)CC(=O)Nc1ccc(F)c(F)c1F)c1ccccc1 (stereo not given) | -4 | -35 | -2% | 12 | 0%
CCOC(=O)Cn1c(-c2cccs2)cc2cc(Cl)ccc21 | nt | -10 | nt | nt | nt
O=C(Nc1ccccc1-c1nc2ccccc2s1)C1=COCCO1 | -3 | -13 | 4% | -8 | 115%
OC(c1cc(-c2cccc(Cl)c2)nc2ccccc12)C1CCCCN1 (stereo not given) | nt | -98* | nt | nt | nt
CN(C)c1cccc(C(=O)OCC(=O)NCc2ccco2)c1 | 19* | 3 | -4% | 18 | 2%
COc1ccc(N2CCN(c3ncnc4onc(C)c34)CC2)cc1 | nt | -69* | nt | nt | nt
COc1ccc2nc3ccccc3[n+]([O-])c2c1 | nt | 2 | nt | nt | nt
COc1ccc(N2CCN(CCNC(=O)Nc3ccc([N+](=O)[O-])cc3OC)CC2)cc1 | -1 | -5 | -26% | -3 | 21%
Cc1ccc(S(=O)(=O)N2C(=O)CCC2C(=O)O/N=C(\N)c2ccccc2)cc1 (stereo not given) | 7 | ? | ? | -13 | -7%
Cc1c(CCC(=O)N[C@@H](C)C(=O)O)c(=O)oc2cc3oc4c(c3cc12)CCCC4 | 12 | -28 | -3% | 15 | 11%
COc1ccc(Cn2c(=O)sc3ccccc3c2=O)cc1 | 8 | -30 | i | 4 | ?
COC(=O)[C@@]12CCCN1[C@H](c1ccc(-c3ccc(OC)cc3)c(OC)c1)[C@@H]1C(=O)N(C)C(=O)[C@@H]12 | nt | -3 | 13µM* | nt | 12µM*
O=C(N/N=C/c1cn(-c2ccccc2)nc1-c1cc2ccccc2o1)c1cccnc1 | 53* | 86 | ? | 106* | ?
Cc1cc(C)cc(N2CCn3c2nc2c3c(=O)n(CCCc3ccccc3)c(=O)n2C)c1 | nt | -12 | nt | nt | nt
SMILES | Cycloheximide cs | HCMV antiviral | Pf growth 48h | Shiga toxin inh | Pf growth 96h
N#CCC(=O)Nc1ccc(C(=O)NCC2(N3CCOCC3)CCCCC2)cc1 | nt | -27 | 12µM* | nt | 10µM*
CCn1cc(C(=O)NC2CC3CCC2C3)c(=O)c2ccc(C)nc21 (stereo not given) | -2 | nt | -13% | -14 | 5.2µM*
CCn1ccnc1CNC(=O)c1ccc(OC2CCN(C(=O)COC)CC2)cc1 | -4 | -33 | 14% | -6 | 5.2µM*
CCCCN(C(=O)c1ccc(S(=O)(=O)N(C)C)cc1)c1nc2ccccc2s1 | -2 | -2 | ? | -5 | 1.9µM*
CCOC(=O)Cc1csc(NC(=S)NC(=O)c2ccc(Cl)cc2)n1 | -3 | -84* | ? | -8 | ?
CCSc1nc2c(c(=O)[nH]1)C(c1ccncc1)C(C(=O)OC(C)C)=C(C)N2 (stereo not given) | -4 | 39 | ? | -21 | 10µM*
O=C(NN=C1CCN(Cc2ccccc2)CC1)c1cc(Br)ccc1O | 4 | -34 | 45% | 18 | 1.9µM*
CN(C)c1ccc(C(=S)Nc2ccccc2)cc1 | 89* | -65* | 181% | 128* | -10%
O=C(CSc1ccc2ccccc2n1)N/N=C/c1ccccc1O | 32* | -100* | ? | 60* | 18%
Cc1ccc(N2CSC3=C(C#N)C(c4cccs4)CC(=O)N3C2)cc1 (stereo not given) | 11 | 61 | nt | 31 | 15µM*
Cc1c(Cl)cccc1-n1ncc(C(=O)NCCN2CCN(C)CC2)c1C1CCN(C(=O)OC(C)(C)C)CC1 | nt | 6 | nt | nt | nt
CCOc1ccccc1NC(=O)N1CCc2ccccc2C1 | 19* | 13 | ? | 22 | -18%
O=C(O)/C(=C/c1ccco1)NC(=O)c1ccc(Br)o1 | -3 | 24 | ? | -59 | 13µM*
CCOC(=O)C(NC(=O)CC)(Nc1sc2c(c1C(=O)OC)CCN(C)C2)C(F)(F)F (stereo not given) | -1 | -27 | ? | -24 | 0%
Cn1cc(C(=O)CCl)c2ccccc21 | 2 | -98* | ? | 3 | ?
O=C/C(=C\Nc1ccccn1)c1nc2cc(Cl)ccc2o1 | 47* | 6 | ? | 63* | ?
S=C(N/N=C/c1ccccc1Cl)Nc1cccc(Cl)c1Cl | -2 | -65* | -13% | 29 | -18%
c1ccc(-c2n[nH]c(-c3ccccn3)n2)cc1 | 24* | 58 | 191% | 63 | nt
O=C(Nc1ccc(Nc2ccccc2)cc1)c1ccccc1 | nt | 3 | nt | nt | nt
Fc1ccccc1/C=N/N1CCN(Cc2ccccc2Cl)CC1 | 19* | 11 | 22% | nt | 1%
O=C(Nc1cc(S(=O)(=O)N2CCCCC2)ccc1N1CCCCC1)c1ccncc1 | -2 | -16 | 9.3µM* | -12 | 8.3µM*
Cc1ccc(-n2c(SC3CCOC3=O)nc3ccccc3c2=O)cc1 (stereo not given) | -3 | nt | 3% | -5 | -15%
COC(=O)C1CCN(C(=O)COC(=O)c2cc(-c3ccccc3)nc3ccc(OC)cc23)CC1 | nt | nt | 13µM* | nt | ?
CCNc1nc(NCC)nc(OCCOC(C)=O)n1 | 1 | 18 | -6% | 14 | 4.1µM*
O=C(c1ccco1)N1CCN(c2c([N+](=O)[O-])nn(-c3ccc(Cl)cc3)[n+]2[O-])CC1 | 9 | -25 | 9% | -9 | 0%
O=C(COC(=O)/C=C/c1ccccc1)NC1CCS(=O)(=O)C1 (stereo not given) | nt | 0 | 16% | nt | 2%
